High-throughput results deposited in PubChem BioAssay by several laboratories.
Shown are actives, neighbours in structure and some others; about 1.8% of the full set was active somewhere.
NALP3 yeast inh – NALP3 inhibition in yeast; Yeast reconstituted NLRP3/ASC/caspase-1, beta-gal luminescence, 24 h; inhibition, % at 10 µM; 330,000 compounds, 0.39% hits; AID 2825;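 active means inhibition of 50% or more; inactive means inhibition below 50%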;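 further: plate controls were induced DMSO wells for no effect and uninduced yeast grown without galactose for full effect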
PolyA inh – yeast polyadenylation inhibition | S. cerevisiae SKY197-pL101 polyadenylation reporter, beta-gal luminescence; efflux-impaired pdr1/pdr3 knockout yeast; score 100 = 6 SD above DMSO | activity score, % at 12 µM | 300,000 compounds, 0.02% hits | AID 1875;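 active means lowest replicate activity score at least 50, where 100 means six control SD above control mean; inconclusive means lowest score under 50 but half or more replicates reach 50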;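 further: yeast exposed to compound for 9 h at 30 °C; higher score means more reporter readthrough which indicates perturbed polyadenylation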
SUMO Mot1 rescue – blocks SUMOylation pathway, rescuing yeast Mot1-301 growth. growth rescue, % at 18.8 µM. S. cerevisiae Mot1-301 growth rescue, ATP luminescence, 38.5C; percent above DMSO median, 100 means doubled. 320,000 compounds, 1% hits;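 active means every valid replicate shows activation above 250% relative to neutral control wells; inactive means the rest, any valid replicate at or below 250%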;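 further: OY570 slx delta 5 strain wells were the positive control but not used for scaling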
NALP1 yeast inh – NALP1 inhibition | S. cerevisiae NALP1/ASC/caspase-1 growth, X-gal OD620, 72 h | inhibition, % at 10 µM | 280,000 compounds, 0.61% hits | AID 2071; in the data active means inhibition mostly above about 24%, no sharp cut-off; inactive means mostly below about 32%
Yeast Mot1 SUMO – yeast SUMO pathway inhibition in dose response. shares compounds with SUMO Mot1 rescue. S. cerevisiae Mot1-301 galactose growth, ATP luminescence, 24 h; -100 = growth of slx-deleted rescue strain. growth activity, percent, % at 42 µM. 2,300 tested, under 10 active;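 active means Signal drops as the depositor expects, and the fitted half-maximal dose is no more than ten times the top valid tested dose; inconclusive means Poor fit, or a flat curve whose signal drops by 30% to 70%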;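 further: more negative values mean stronger growth rescue toward the control strain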
The depositor's hits bear a star; ? = inconclusive; . = no result shown; + = active, no number; [ ] = dose if it differs, or a comment.

SMILES	NALP3 yeast inh	PolyA inh	SUMO Mot1 rescue	NALP1 yeast inh	Yeast Mot1 SUMO
O=C(OCC(=O)N1CCN(C(=O)c2ccco2)CC1)c1ccc(Cl)cc1	10.8	.	11.1	.	.
Cc1n[nH]c(=O)nc1NCc1ccc(Cl)cc1	4.6	3.2	627.4*	12.9	0.0
CC(C)N(C(=S)Nc1cccc(S(=O)(=O)N(C)C)c1)c1ccccc1	0.8	7.5	453.6*	4.4	0.5
Cc1nc(NC(=O)CN2CCC(O)(c3ccc(F)cc3)CC2)sc1C	10.7	-17.5	-18.8	.	.
Cc1cc(C(=O)CN2C(=O)NC3(CCCc4sccc43)C2=O)c(C)n1-c1ccccc1 (stereo unspecified)	-3.6	-17.6	37.8	12.9	.
Cc1ccc(CNC(=O)CCNS(=O)(=O)c2cccs2)cc1	6.4	20.9	+	25.1	0.6
CCc1cc2c(SCC(=O)Nc3ccc(Cl)cn3)ncnc2s1	.	.	.	27.0	.
C/C(=N/NC(=O)CN1CCN(Cc2ccccc2Cl)CC1)c1cccnc1	10.5	-3.2	3.6	-6.4	.
Fc1ccc(-c2cc(C(F)(F)C(F)F)[nH]n2)cc1	12.7	-1.4	11.2	29.2	.
Cc1ccc(N/N=C2/CCCNC2=O)cc1	28.9	3.3	527.6*	5.8	-0.3
COc1cccc(CN2CCN(Cc3ccc4c(c3)OCCO4)CC2CCO)c1 (stereo unspecified)	30.8	-6.4	-11.7	-2.8	.
Cn1c(=O)[nH]c(=O)c2c1nc(NCCN)n2CCOc1ccccc1	13.9	-9.9	460.6*	21.0	-0.7
Cc1cnc(C(=O)OCC(=O)Nc2ccc(C)c(S(=O)(=O)N(C)C)c2)cn1	12.8	1.1	668.6*	.	0.6
N#CCSc1nc2c(cc1C#N)CCCCCC2	25.9	.	144.7	6.6	.
O=C(CSc1ccccc1C(=O)O)c1ccc([N+](=O)[O-])cc1	19.9	31.0	-19.3	-7.7	.
CC(C)(C)n1cnc2cc(NC(=O)c3ccc(Cl)cc3)ccc21	-17.9	7.1	562.1*	11.5	-0.6
COc1ccccc1N1CCN(C(=O)c2ccc(-c3ccccc3)cc2)CC1	11.8	-5.1	+	-50.8	-0.1
O=C(CCN1C(=O)c2ccccc2C1=O)NCc1cccc(Cl)c1	1.8	8.9	5.0	18.9	.
Nc1n[nH]c(-c2ccc(F)cc2)n1	0.3	0.1	-7.5	0.6	.
O=C(CCC(=O)OCC(=O)c1ccc(Br)cc1)Nc1cccc2cccnc12	9.4	-9.8	428.9*	9.1	0.3
N#CCC(=O)N/N=C/c1ccc(OS(=O)(=O)c2ccccc2)cc1	-5.2	17.0	845.8*	21.0	-1.0
Cc1ccc(S(=O)(=O)N2CCN(c3ncccn3)CC2)c(C)c1	37.6	1.5	111.3	.	.
O=C(Nc1ccc(S(=O)(=O)NC2=NCCCCC2)cc1)c1ccc(C(F)(F)F)cc1	3.6	-3.8	450.9*	.	-0.9
Fc1cccc(NC(=S)N2CCn3cccc3C2c2cccnc2)c1 (stereo unspecified)	-6.4	1.3	496.7*	-2.0	-0.5
COc1cccc(NC(=O)CN(C)C(=O)c2ccccc2OCc2c(C)noc2C)c1	13.8	-15.2	+	.	0.8
SMILES	NALP3 yeast inh	PolyA inh	SUMO Mot1 rescue	NALP1 yeast inh	Yeast Mot1 SUMO
C[C@H]1CN=C(Nc2ccccc2)N1CCC1CCCC1	-3.6	0.3	920.7*	21.1	-0.1
COc1ccc(-n2c3c(cc(C(=O)NCC(=O)c4ccccc4)c2=O)C(=O)CC(C)(C)C3)cc1	9.0	6.2	443.0*	26.6	-0.2
CC(C)(C)c1cc(NCCCn2ccnc2)n2ncc(-c3ccc(Cl)cc3)c2n1	18.5	-7.8	622.2*	14.3	-0.6
S=C(NCCc1ccccc1)NCc1cccc(Cl)c1	12.2	-1.1	46.2	-2.5	.
O=S(=O)(NCc1ccco1)c1ccc2ccccc2c1	20.8	-21.8	429.7*	7.9	-0.1
O=C(COc1ccccc1)Nc1cccc(-c2nnc(-c3ccccc3)o2)c1	19.8	6.4	+	12.5	0.5
Cc1c(C(=O)OCC(=O)Nc2ccc(S(N)(=O)=O)cc2)oc2c1ccc1ccccc12	3.5	8.6	500.1*	-0.9	-0.6
CC/C(=N\NC(=O)c1nnn(-c2nonc2N)c1-c1ccc2c(c1)OCO2)c1ccccc1	16.3	1.5	-2.3	9.3	.
COC(=O)C1CN(C(=O)C(C)Oc2ccc(F)cc2)c2ccccc2O1 (stereo unspecified)	4.6	16.6	748.4*	20.4	0.4
O=C(Nc1ccc(F)cc1)Nc1ccc(Cl)cn1	14.1	-8.0	84.5	-2.0	.
Cc1ccc(NC(=O)C(CC(C)C)NC(=O)C2CCC(C)CC2)nc1 (stereo unspecified)	16.4	3.4	634.2*	12.3	0.3
N#Cc1ccc(-c2csc(NNC(=O)c3ccccc3)n2)cc1	18.6	-5.6	2.8	14.0	.
O=C(N/C(=C/c1ccccc1F)C(=O)N1CCCCC1)c1ccccc1	-5.5	6.4	-11.4	18.9	.
Cc1ccccc1CC1(CO)CCCN(C(=O)CCC(F)(F)F)C1 (stereo unspecified)	16.8	3.1	8.4	4.0	.
N#CC1=C(N)Oc2c(ccc3ccccc23)C1c1cccs1 (stereo unspecified)	-4.5	-21.5	508.2*	-0.5	0.7
COC(=O)c1ccc(-c2cc(CC3(C(=O)OC)CCN(C(=O)OC(C)(C)C)CC3)on2)cc1	14.1	11.2	-10.7	39.3	.
COC(=O)C1CCN(S(=O)(=O)Cc2ccccc2Cl)CC1	14.0	9.2	17.3	-2.2	.
Cc1nc2ccc(NC(=O)c3ccco3)cc2s1	15.4	-13.6	363.0*	-25.4	-0.2
COC(=O)c1ccc(OCC(=O)Nc2ccsc2C(=O)OC)cc1	17.3	-5.4	5.1	1.5	.
O=S(=O)(Cc1cc(-c2ccccc2)no1)c1ccccc1	24.7	-7.2	642.6*	29.6	-0.1
COC(=O)c1ccc(CSc2nnnn2-c2ccccc2)o1	-0.2	-0.2	+	0.2	1.1
COc1ccc(C(=O)NCC(=O)Nc2ccccc2)cc1OC	-2.8	0.6	449.2*	29.8	0.6
O=C(c1cccs1)N1CCc2ccccc21	15.4	-24.7	-2.6	24.7	.
O=C(O)c1cccc(S(=O)(=O)N2CCN(c3ccccn3)CC2)c1	12.8	-8.2	-8.4	16.9	.
O=C(O)CNS(=O)(=O)Cc1ccccc1	-3.8	-10.1	917.5*	6.4	-0.7
O=C(O)c1ccc(S(=O)(=O)N2CCN(c3ccccn3)CC2)cc1	8.7	?	762.8*	-6.0	-0.3
O=C(Nc1ncc2c(n1)CC(c1ccccc1)CC2=O)c1ccco1 (stereo unspecified)	25.9	20.0	13.5	-86.1	.
